PME-1 primary – PME-1 (human) inhibition; Q9Y570; recombinant PME-1, FP-Rh probe fluorescence polarization; inhibition, % at 5.9 µM; 320,000 tested, 0.53% active; AID 2130;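 active = inhibition above the campaign mean of all compounds plus 3 SD, cut at about 26% in these data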;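 also: competitive labeling of PME-1 active site by serine hydrolase directed probe; inhibitors block probe labeling so polarization falls and inhibition rises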
Target sequence (Q9Y570 whole entry, looked up): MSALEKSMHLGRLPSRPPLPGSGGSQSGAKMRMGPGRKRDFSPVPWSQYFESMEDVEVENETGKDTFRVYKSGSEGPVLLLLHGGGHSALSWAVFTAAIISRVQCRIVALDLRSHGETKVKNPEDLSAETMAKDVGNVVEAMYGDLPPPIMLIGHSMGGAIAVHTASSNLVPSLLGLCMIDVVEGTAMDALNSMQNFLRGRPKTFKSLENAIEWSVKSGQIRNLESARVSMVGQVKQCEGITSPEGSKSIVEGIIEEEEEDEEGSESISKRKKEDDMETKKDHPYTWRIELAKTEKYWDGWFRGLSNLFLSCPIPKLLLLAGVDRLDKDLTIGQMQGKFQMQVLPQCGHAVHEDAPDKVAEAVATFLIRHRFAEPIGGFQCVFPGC
Fam108B counter – Fam108B inhibition, counter-screen for RBBP9 inhibitors | recombinant Fam108B, FP-Rh probe fluorescence polarization | 300,000 tested, 0.33% active | inhibition, % at 9.51 µM | AID 1947;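 active = inhibition above the screen mean inhibition plus 3 SD, computed separately per campaign, cut at about 18% in these data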;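 also: inhibitors lower polarization as less probe binds the enzyme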
LYPLA2 counter – counter-screen for PME1 inhibitors: inhibitors of human LYPLA2; O95372; recombinant LYPLA2, FP-Rh probe fluorescence polarization; inhibition, % at 5.9 µM; 320,000 tested, 0.38% active;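 active = inhibition above the screen-wide mean plus 3 SD, limit set per campaign, cut at about 26% in these data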
GSTO1 inh – GSTO1 inhibition, counter-screen for RBBP9 inhibitors | inhibition, % at 5.96 µM | 300,000 tested, 1.1% active | recombinant GSTO1, activity-based probe fluorescence polarization;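 active = inhibition above the campaign mean inhibition plus 3 SD, cut at about 35% in these data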
PAD4 FP inh – blocks human protein arginine deiminase 4 | 330,000 tested, 0.41% active | inhibition, % at 6.36 µM | recombinant PAD4, RCA probe fluorescence polarization | AID 485272;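 active = percent inhibition above a cutoff equal to the mean of all tested compounds plus 3 SD, cut at about 15% in these data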
LYPLA1 counter – blocks human lysophospholipase 1, a PME1 counter-screen. recombinant LYPLA1, FP-Rh probe fluorescence polarization. inhibition, % at 5.9 µM. O75608. 320,000 tested, 0.16% active;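 active = inhibition above the mean of all tested compounds plus 3 SD, set per campaign, cut at about 14% in these data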;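 also: inhibitors block serine hydrolase probe labeling of LYPLA1 so polarization falls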
PAD4 confirm – confirmation of human PAD4 inhibitors | recombinant PAD4, RCA probe fluorescence polarization | 1,200 tested, 28% active | inhibition, % at 6.36 µM | shares compounds with PAD4 FP inh;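 active = mean inhibition across replicates above the hit cutoff set by the earlier primary screen, cut at about 15% in these data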;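 also: inhibitors block active-site labeling by the probe so polarization falls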
Large screens that a line does not name were inactive (follow-up assays come after a bar, where shown). Compounds with a hit are over-represented: about 1.8% of the library has one in this group of screens.

CC(C)c1ccc(OCc2nc(-c3ccccn3)no2)c(Br)c1	PAD4 FP inh 20 | PAD4 confirm inactive
COc1cccc(/C=N/NC(=O)c2ccoc2C)c1	none
CCC(=O)N(Cc1cc(=O)[nH]c2ccccc12)c1ccccc1	PAD4 FP inh 21 | PAD4 confirm 22
c1ccc(Nc2cc(Nc3ccccc3)[nH]n2)cc1	PAD4 FP inh 31 | PAD4 confirm inactive
CN(C)c1ccc(N=Cc2nc(-c3ccccc3)oc2O)cc1	none
CCOC(=O)C1=C(C)N=c2s/c(=C\c3ccc(OCC(=O)O)cc3)c(=O)n2C1c1ccc(OC(C)C)cc1 (centres undefined)	PAD4 FP inh 18 | PAD4 confirm inactive
Cc1cc2cc(CNC(=O)C(C)Oc3ccccc3)ccc2n1C (centres undefined)	PAD4 FP inh 29 | PAD4 confirm inactive
CCC(C)N=C1SCC(C)(/C=N/O)S1 (centres undefined)	none
COc1ccc(-c2ccc(-c3cc(=O)oc4c(C(C)C)ccc(C)c34)cc2)cc1	none (no result: PME-1 primary, Fam108B counter, LYPLA2 counter, GSTO1 inh, LYPLA1 counter)

Screening data from PubChem.
